Compounds with a hit are over-represented: about 2.7% of the library has one in this group of screens.
12-LOX inh: blocks human arachidonate 12S-lipoxygenase | purified 12hLO, xylenol orange hydroperoxide absorbance | Potency, µM (top dose mostly 108 µM), for the others: at the highest dose activity change, negative = inhibition, actives largely listed as inhibitors | 580,000 tested, 1.1% active | AID 1671190; also: potency is read from the fitted curve at half-maximal effect; % is scaled to controls: 0 for no effect and ±100 for the full control effect
Target sequence (P18054 whole entry, looked up): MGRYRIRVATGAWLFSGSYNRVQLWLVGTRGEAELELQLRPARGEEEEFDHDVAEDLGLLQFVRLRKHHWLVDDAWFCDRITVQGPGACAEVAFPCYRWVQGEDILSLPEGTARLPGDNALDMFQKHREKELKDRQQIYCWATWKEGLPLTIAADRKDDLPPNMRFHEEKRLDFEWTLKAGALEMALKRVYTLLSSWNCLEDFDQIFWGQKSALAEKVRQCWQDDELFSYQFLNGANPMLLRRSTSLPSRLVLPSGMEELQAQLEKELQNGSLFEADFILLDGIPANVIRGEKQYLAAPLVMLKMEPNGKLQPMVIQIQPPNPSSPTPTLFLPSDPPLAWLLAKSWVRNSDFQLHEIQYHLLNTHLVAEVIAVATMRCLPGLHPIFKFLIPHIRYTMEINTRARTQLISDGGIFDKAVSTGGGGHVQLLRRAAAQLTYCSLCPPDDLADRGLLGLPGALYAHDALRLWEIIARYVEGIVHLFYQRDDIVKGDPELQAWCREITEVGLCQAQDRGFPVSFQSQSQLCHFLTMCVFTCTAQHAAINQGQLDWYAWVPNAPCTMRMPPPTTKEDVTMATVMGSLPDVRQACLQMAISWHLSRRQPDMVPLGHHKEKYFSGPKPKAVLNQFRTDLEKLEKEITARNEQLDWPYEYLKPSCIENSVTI
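Purified human 12hLO (150 nM final) in 25 mM Hepes, 0.01% Triton X-100, pH 7.0 was preincubated 15 min at room temperature with compound. Then 40 uM arachidonic acid was added, 30 min. Hydroperoxide was read by Fe-XO absorbance ratio 573/405 nm.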
LDHA block: LDHA (human) enzyme inhibition | purified LDHA, NADH/diaphorase-resazurin fluorescence; hits give low values | activity change, % (values are at about 110 or 230 µM) | P00338 | AID 1347041 | 480,000 tested, 0.15% active; in the data active = activity change below about -30%; inconclusive = mostly about -25% to -30%;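 also: plate controls were DMSO wells for no effect and wells without enzyme for full effect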
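Human LDH5 (2 nM) was incubated with 0.06 mM NADH and 0.2 mM pyruvate for 5 min at room temperature in Tris pH 7.4. Remaining NADH was coupled through diaphorase/resazurin, and resorufin fluorescence was read at 0 and 20 min.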
Nrf2 ARE act: activates Nrf2 signaling | AREc32 ARE-luciferase reporter (MCF7-derived line), luminescence, 24 h | Potency, µM (top dose mostly 46.1 µM), for the others: top-dose activation, usual class: activators | 410,000 tested, 0.31% active; also: potency is read from the fitted curve at half-maximal effect; % of control where 0% means no effect; nearly all actives have a fitted effect of over 65% in size
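Luciferase luminescence (Steady-Glo, 30 min at room temperature) served as the read-out of ARE activation in AREc32 cells treated with compounds for 24 hr at 37 deg C.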
Nrf2 block: blocks Nrf2 signaling | A549 ARE-Fluc reporter, luciferase luminescence, 18-24 h | Potency, µM (highest dose often 46 µM), for inactives: at the top dose activity change, negative = inhibition, actives largely listed as inhibitors | 360,000 tested, 2.1% active; also: potency is read from the fitted curve at half-maximal effect; % is scaled to controls: 0 for no effect and ±100 for the full control effect; nearly all actives have a fitted effect of over 60% in size
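Concentration-response testing used A549 ARE_Fluc cells at 5000 cells/well. Following an 18-24 h compound incubation, viability was read by fluorescence (Ex 405/Em 525) and luciferase output by luminescence.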
IDH1 R132H inh: blocks human mutant IDH1 R132H enzyme; IDH1-R132H enzyme, NADPH consumption, diaphorase/resazurin fluorescence; Potency, µM (top dose mostly 76.6 µM), without a hit: at the highest dose activity change, negative = inhibition, actives largely listed as inhibitors; 390,000 tested, 0.093% active; also: potency is read from the fitted curve at half-maximal effect; % is scaled to controls: 0 for no effect and ±100 for the full control effect; nearly all actives have a fitted effect of over 65% in size
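IDH1-R132H (0.5 ug/mL) preincubated 30 min with compound, then NADPH (0.016 mM) and alpha-KG (2 mM) added; 80 min at RT, pH 7.5. Remaining NADPH coupled via diaphorase/resazurin to fluorescence (540/590 nm); concentration-response curves normalized to no-enzyme control.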
A549 tox: A549 cytotoxicity, counter-screen for Nrf2 inhibitors; Potency, µM (series often up to 46 µM), for the others: top-dose activity change, negative = cytotoxicity, hits mostly inhibitors; 390,000 tested, 0.16% active; A549 ARE-Fluc cells, CellTiter-Fluor viability, 18-24 h; also: potency is read from the fitted curve at half-maximal effect; % is scaled to controls: 0 for no effect and ±100 for the full control effect
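Cytotoxicity counterscreen: CellTiter-Fluor fluorescence was measured in A549 ARE_Fluc cells after 18-24 h of compound exposure in a concentration series. The subsequent BugLite luminescent read reports ARE-luciferase activity.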
An asterisk follows results filed as active; ? = inconclusive; · = no result given; ! = repeats disagree; [ ] = dose if it differs, or a comment. Unless noted, calls follow the shape of the dose curve; as a rule, active = well fitted curve in the direction sought with a large enough effect; inconclusive = small, poorly fitted or top-dose-only effect, or another doubt; inactive = no such curve, though single readings can be large; an effect the other way counts as inactive or inconclusive.

SMILES | 12-LOX inh | LDHA block | Nrf2 ARE act | Nrf2 block | IDH1 R132H inh | A549 tox
CCNC(=O)NC(=O)C(C)Sc1nnc(N2CCCCC2)n1-c1ccc(C)cc1 (stereo not given) | -9% | 0 | · | · | · | ·
COc1ccccc1CCNC(C)CCc1ccc(O)cc1 (stereo not given) | 6% | 0 | 0% | 10% | -6% | 1%
COc1cc2c(cc1OC)-c1nnc(-c3cccnc3)n1C(C)(C)C2 | 3% | -1 | · | · | · | ·
CCOC(=O)C1C(=O)C=C(/C=C/c2ccccc2)CC1c1ccccc1 (stereo not given) | ? | 12 | · | · | · | ·
Cc1ccc(S(=O)(=O)Nc2ccc3c(c2)OCCO3)cc1 | -20% | -6 | 2% | -3% | -5% | 10%
COc1ccccc1NC(=O)N1CCOc2ccc(CN3CCc4ccccc4C3)cc2C1 | 47% | · | · | · | · | ·
Cc1cccc(NC(=S)NC(=O)c2ccc(-c3ccccc3)cc2)n1 | 35µM* | -12 | 13% | ? | 0% | -5%
COc1cc(C(=O)N2CCN(c3ccccn3)CC2)cc(OC)c1OC | 0% | -2 | 0%[9.22 µM] | -2% | -5% | -2%
CCNC(=O)c1cc(-c2ccc(OC)cc2OC)nc2ccccc12 | 8.9µM* | 18 | · | · | · | ·
CC(C)CNc1nc2c(c(=O)n(C)c(=O)n2C)n1Cc1cccc(Br)c1 | -11% | -3 | 0% | · | 6% | -1%
C=CCC(Nc1ccccc1)C12C=CC(O1)C(C(=O)OC)=C2C(=O)OC (stereo not given) | 48% | -5 | 11µM* | ? | 9% | -19%
CN(C)c1cc(Cl)c2nonc2c1N | 40µM* | 5 | 16% | -24% | 4% | 0%
Cc1cccc(OCC(=O)N2CCC(NC(=O)c3ccccc3)CC2)c1 | ? | -1 | · | · | · | ·
COc1cc2c(=O)c(C(=O)c3ccc(C)c(C)c3)cn(Cc3ccccc3F)c2cc1OC | 1% | -8 | -3% | ? | ? | 21µM*
CC(=O)Nc1ccc2nc(NS(=O)(=O)c3ccc(C)cc3)sc2c1 | -4% | -3 | 0% | -15% | 4% | 6%
NC(=S)NN=C1CCCCCCCCCCC1 | ? | -11 | · | · | · | ·
CCc1nc2c(c(-c3ccc(Cl)cc3)n1)CN(Cc1ccc(C(F)(F)F)cc1)CC2 | 32% | · | · | · | · | ·
O=C1CCC(C(=O)OCC(=O)c2ccccc2)N1 (stereo not given) | 8% | -3 | 0% | 4% | 2% | 1%
N#CCSc1nnc(-c2ccccc2)n1-c1ccc(F)cc1F | ? | -1 | · | · | · | ·
COc1cc2ncnc(NCCc3ccccc3)c2cc1OC | 0% | -1 | 6% | 23µM* | 6% | -4%
COc1cc(OC)c(CC2C(=O)Nc3cc(Cl)ccc32)c(OC)c1 (stereo not given) | 18µM* | 89 | · | · | · | ·
S=c1[nH]nc(COc2ccccc2)n1/N=C/c1ccccn1 | 1.6µM* | -2 | 0% | 1% | 2% | 2%
CCCn1c(-c2ccc(F)cc2)nc2c1c(=O)[nH]c(=O)n2Cc1ccccc1 | ? | 1 | · | · | · | ·
CC(C)n1c(NCCc2ccccc2)nc2c1c(=O)n(C)c(=O)n2C | ? | -2 | 0% | 13µM* | -1% | -5%
Cc1cc(C(=O)COC(=O)c2cccc(O)c2)c(C)n1C1CC1 | 0% | -4 | -2% | 13µM* | 8% | -1%
SMILES | 12-LOX inh | LDHA block | Nrf2 ARE act | Nrf2 block | IDH1 R132H inh | A549 tox
COc1cc(OC)cc(C(=O)N[C@H](C(=O)Nc2nc(-c3ccc(OC)c(OC)c3)cs2)C(C)C)c1 | -19% | -1 | 4% | 7.3µM* | 2% | -3%
CCc1ccc(C(=O)NNc2ccc(C)c(Cl)c2)cc1 | 16µM* | 3 | 5% | 7% | -1% | 0%
CC(C)OC(=O)c1cc(NC(=S)Nc2ccc([N+](=O)[O-])cc2)cc(C(=O)OC(C)C)c1 | ? | 3 | 3% | 16µM* | -1% | ?
O=C1NC[C@H](CCCCN2C[C@H](Cc3ccc(O)cc3)N(CC3CCCCC3)C(=O)C2=O)N(CCC2CCCCC2)C1=O | ? | -1 | 0% | · | · | ·
CC(=O)NC1(C)CCCCC1 | 8% | 5 | · | · | · | ·
O=C(NC1CCCC1)C(c1ccncc1)N(C(=O)c1csnn1)c1ccccc1 (stereo not given) | -9% | -11 | 0% | 8% | -2% | 0%
COC(=O)c1c(NC(=O)/C=C/c2ccco2)sc2c1CCC2 | ? | -7 | 1.4µM* | 16% | 3% | 1%
COc1cc(C(=O)NC(=S)NNC(=O)c2cnccn2)cc(OC)c1OC | ? | 1 | 1% | 4.6µM* | -6% | -16%
COc1ccc(/C=C2/C(=O)N(Cc3ccccc3)N=C2C)cc1 | -38% | 3 | -1%[9.22 µM] | 7% | 7% | 8%
CCOc1cc(/C=C/C(=O)c2cccc(Cl)c2)cc(Cl)c1O | 5.6µM* | -11 | · | · | · | ·
CCn1cc(S(=O)(=O)N2CCN(c3ccc(Cl)cc3)CC2)cn1 | -4% | -1 | 0% | 12µM* | 9% | -14%
O=C1OC(=O)c2cc([N+](=O)[O-])ccc21 | -5% | -5 | 0% | -10% | 3% | -7%
CCN(CC)C(=O)/C=C/c1csc(C)n1 | -3% | 2 | · | · | · | ·
CCOC(=O)C1=C(CN2CCN(c3ccccc3F)CC2)NC(=O)NC1c1ccc(Cl)cc1 (stereo not given) | -18% | -4 | -1% | 21µM* | -1% | -22%
COc1ccc(CC(=O)Nc2ccc3nc(Nc4cccc(Cl)c4)cc(C)c3c2)cc1OC | -7% | 6 | 0% | 16µM* | 7% | -8%
O=S(=O)(CC(CN1CCCCC1)N1CCCCC1)c1ccccc1 (stereo not given) | -3% | -3 | 0% | 18µM* | -1% | ?
C[C@H](CO)N1C[C@H](C)[C@@H](CN(C)CC2CCCCC2)Oc2c(NC(=O)Cc3ccccc3)cccc2C1=O | -13% | -2 | -2% | 23µM* | -28% | -16%
Fc1cccc(Cc2c(-c3ccco3)nc3c4ccccc4ccn23)c1 | 0% | 0 | 5µM* | · | · | ·
COc1ccccc1-c1cc(C(F)(F)F)nc(S(=O)(=O)CCCC(=O)Nc2cccnc2Cl)n1 | 15% | -10 | -3% | 21µM* | -1% | ?
COc1cc(/C=C2\C(=O)ON=C2c2ccccc2)cc(Br)c1O | ? | 1 | 7% | ? | -2% | -7%
